# Assay results published in PubChem BioAssay (NCATS).
# Inconclusive results are not listed. Activity calls are given as the source filed them. Calls come from the whole dose curve; as a rule, active = well fitted inhibition curve with a large enough effect; inconclusive = small, poorly fitted or top-dose-only effect; inactive = no such curve, though single readings can be large or run the other way. Residues, ends and D or L forms follow the SMILES beside them. *: point of attachment. Cbz = O=C(OCc1ccccc1)*
# Biological target: N-terminal Xaa-Pro-Lys N-methyltransferase 1 (Homo sapiens) (UniProt Q9BV86)
# Sequence (Q9BV86 whole entry, looked up): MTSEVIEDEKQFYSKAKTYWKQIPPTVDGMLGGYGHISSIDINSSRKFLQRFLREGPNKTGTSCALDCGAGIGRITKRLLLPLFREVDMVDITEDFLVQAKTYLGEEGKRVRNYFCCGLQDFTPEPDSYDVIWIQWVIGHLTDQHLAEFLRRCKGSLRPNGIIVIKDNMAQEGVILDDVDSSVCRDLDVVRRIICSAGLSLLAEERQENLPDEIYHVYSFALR
# Test: qHTS Assay for Inhibitors of N-terminal methyltransferase 1 (NTMT1): LOPAC validation of the NTMT1 SAHH-coupled ThioGlo3 Assay (AID 1347143);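 note: SAH from peptide methylation measured as thiol fluorescence via SAHH coupling and ThioGlo3; nearly all actives have a fitted effect of over 70% in size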
# Conditions: recombinant NTMT1, SAHH-coupled ThioGlo3 fluorescence; series mostly up to 114 µM; activity change, negative = inhibition: at the top concentration
# Source text: Assay Submitter (PI): Rong Huang Ph.D, Purdue University, West Lafayette, IN 47907 The N-terminal methytransferase 1 is the first methyltransferase that methylates protein alpha-N-amines and plays an important role in regulating cell mitosis, chromatin interactions and DNA repair. It is observed to be over-expressed in various cancer patient tissues like malignant melanoma and colorectal cancer tissues. Knockdown of NTMT1 in cancer cells causes cell mitotic defects and enhances sensitivity to DNA damaging chemotherapeutics. […] These critical cellular processes in which NTMT1 is implicated, coupled with emerging links to cellular dysfunction, strengthen the inference that NTMT1 is a compelling novel anticancer target. Progress have been made in understanding the molecular properties of NTMT1 and the biological consequences of protein alpha-N-terminal methylation, but there are no specific small molecule probes available for NTMT1 to fully characterize its MTase activity. To address this unmet need, a panel of assay is created and established to enable quantitative high-throughput screening (qHTS) for novel, potent, and selective small molecule NTMT1 inhibitors. Two orthogonal qHTS that use different reagents (ThioGlo vs. MTaseGlo) are developed for primary robotic screening against the NCATS chemical library of more than 400,000 small molecules. Identified inhibitors are reacquired, validated, and further characterized. […] A pilot screen against the LOPAC library of 1280 compounds is carried out to assess performance of the optimized qHTS in 1536-well plate format. Early Translation Branch (ETB) National Center for Advancing Translational Sciences (NCATS) National Institute of Health (NIH)
# Materials: NTMT1 enzyme, substrate SPKRIA, control peptide RCC1-6 is provided by the Huang laboratory. ThioGlo3 Assay: In brief, 125nM NTMT1 enzyme was dispensed into a 1536-well assay plate with Aurora Discovery BioRAPTR Flying Reagent Dispenser (FRD, Beckton-Dickenson). Compounds (at various concentration) or 1uM RCC1-6 (SPKRIA) control were transferred to the assay plate using the Kalypsys 1536-pintool apparatus. After 1 min of room temperature incubation, 1uL of substrate (100uM SAM, 10uM SAHH, 15uM ThioGlo3) was added to the wells bringing the final assay volume to 4uL. Initial (background) fluorescence readout (EX: 340nm, EM: 450nm) was then detected using the PerkinElmer ViewLux microplate imager and a final fluorescence readout was taken after 30 min of room temperature incubation. The data was normalized to the background fluorescence.
# % is set by controls: 0 for no effect and ±100 for the full control effect; potency is the fitted concentration of half-maximal effect.
SMILES,"activity change, negative = inhibition",Potency
N[C@H](C(=O)O)[C@H](O)C(=O)O,-7.67% (inactive),–
C[C@@]1(C2CCCC2)Cc2cc(OCC(=O)O)c(Cl)c(Cl)c2C1=O,-11% (inactive),–
COc1ccccc1N1CCN(CCCCNC(=O)c2ccc3ccccc3c2)CC1,-18.9% (inactive),–
c1ccc(C(NCCNC(c2ccccc2)c2ccccc2)c2ccccc2)cc1,-18% (inactive),–
NC1(C(=O)O)CC1,-11.9% (inactive),–
CC(C)[C@H](NC(=O)OCc1ccccc1)C(=O)N[C@H](C=O)Cc1ccccc1 (Cbz-Val-Phe-aldehyde),-29.5% (inactive),–
NC/C=C\C(=O)O,-19.1% (inactive),–
C#CC(N)CCC(=O)O (stereo not given),-8.96% (inactive),–
Nc1ccc(-c2nc3ccc(-c4nc5ccc(N)cc5[nH]4)cc3[nH]2)cc1,–,56.2 µM (active)
O=C1C2C=CC=CC2=NC(=S)N1CCN1CCC(=C(c2ccc(F)cc2)c2ccc(F)cc2)CC1 (stereo not given),7.07% (inactive),–
CC1CCN=C(N)S1 (stereo not given),-6.74% (inactive),–
COC(=O)[C@H](NC(=O)c1cc(-c2ccccc2)nc2ccccc12)c1ccccc1,–,56.2 µM (active)
CNC(=O)c1cc2c(cn1)[nH]c1ccccc12,–,56.2 µM (active)
COc1ccc(-c2cc3ncc(C)n3c(Nc3ncccc3C(N)=O)n2)cc1OC,–,56.2 µM (active)
O=C(O)C1=CCCN(CCON=C(c2ccccc2)c2ccccc2)C1,-26.9% (inactive),–
S=C(S)N1CCCC1,–,20 µM (active)
CCCCS(=N)(=O)CC[C@H](N)C(=O)O (stereo not given in full),-12.3% (inactive),–
CC(=O)O[C@H]1Cc2ccccc2N(C(N)=O)c2ccccc21,-9.2% (inactive),–
C#CCn1c(=O)c2c(ncn2C)n(C)c1=O,-11.7% (inactive),–
CCCCOC(=O)NS(=O)(=O)c1sc(CC(C)C)cc1-c1ccc(Cn2c(CC)nc3c(C)cc(C)nc32)cc1,-1.76% (inactive),–

SMILES,"activity change, negative = inhibition",Potency
NC(N)=N[C@@H](CCC(=O)O)C(=O)O,-14.9% (inactive),–
CCCCCCCC/C=C\CCCCCCCC(=O)NCCc1ccc(O)c(O)c1,-28.9% (inactive),–
CC(/C=C/c1cccc(Oc2ccc(F)cc2)c1)N(O)C(N)=O (stereo not given),-11.9% (inactive),–
CC(C)NCC(O)COc1ccc(CC(N)=O)cc1 (stereo not given),-0.968% (inactive),–
NC(N)=NC(N)=Nc1ccccc1,-2.1% (inactive),–
NC1C=CC=C(C(=O)O)C1 (stereo not given),-14.9% (inactive),–
NC(=O)CC[C@H](N)C(=O)O,-19.7% (inactive),–
Cc1cc2c(cc1Cl)N(C(=O)Nc1ccnc3ccccc13)CC2,-26.1% (inactive),–
CCCn1c(=O)c2[nH]c(-c3ccc(S(=O)(=O)O)cc3)nc2n(CCC)c1=O,715% (inactive),–
OC[C@H]1O[C@@H](n2cnc3cncnc32)[C@H](O)[C@@H]1O,–,3.16 µM (active)
C[C@H](NC(=O)/C(C#N)=C/c1ccc(O)c(O)c1)c1ccccc1,–,25.1 µM (active)
O=c1[nH]ccc2c(O)cccc12,–,56.2 µM (active)
C[C@H]1CC2C3CCC4=CC(=O)C=C[C@]4(C)[C@@]3(Cl)[C@@H](O)C[C@]2(C)[C@@]1(O)C(=O)CO (stereo not given in full),-18.9% (inactive),–
O=C(O)c1cc2cc(F)ccc2[nH]1,–,56.2 µM (active)
CCCCCCC(=O)OC1CC(C)(C)NC(C)(C)C1,-23.1% (inactive),–
COc1cc(N)c(Cl)cc1C(=O)OCCN1CCCCC1,-16.9% (inactive),–
Cn1c(=O)[nH]c2ncn(C)c2c1=O,-10.7% (inactive),–
O=C1OC(=O)C2C3CCC(O3)C12 (stereo not given),-19.2% (inactive),–
CCC(=O)N1CCN(C(=O)c2ccccc2)CC1,-16.8% (inactive),–
CCCC[C@@]1(C2CCCC2)Cc2cc(OCC(=O)O)c(Cl)c(Cl)c2C1=O,-7.56% (inactive),–
